Assay results: PMC7819943, “Rice protein-binding microarrays: a tool to detect cis-acting elements near promoter regions in rice”
The full ranking holds about 68,000 sequences; the median of “fluorescence intensity (a.u.)” is about 9,100, and the highest 2% start at about 16,000. The sample holds the highest values, similar sequences and a random draw of the others, so the mix is not that of the screen.

The sequences below were run against OsWRKY34 (Oryza sativa, UniProt Q0JBA9 1-250) (assay: protein-binding microarray (RPBM); PBS, 2% BSA, 51.3 ng/ul salmon testes DNA, 50 uM zinc acetate, 200 nM TF, 25 C, 1 h; high values mean tight binding). Conditions: protein: recombinant; tags: N-terminal polyhistidine and DsRed monomer fusion (pET32a); label: CyDye5-dUTP incorporated in the synthesized complementary strand; 3' TTTTT single-stranded linker to array surface; dsDNA, one strand shown.
Sequence of OsWRKY34 (Q0JBA9 entry or part of it): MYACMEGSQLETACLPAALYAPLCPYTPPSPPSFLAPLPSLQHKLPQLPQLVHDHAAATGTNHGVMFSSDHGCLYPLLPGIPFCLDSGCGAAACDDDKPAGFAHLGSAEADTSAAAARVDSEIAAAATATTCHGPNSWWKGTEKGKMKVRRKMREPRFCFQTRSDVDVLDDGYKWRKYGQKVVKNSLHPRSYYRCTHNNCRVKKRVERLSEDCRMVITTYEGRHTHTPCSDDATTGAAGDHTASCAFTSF
How it was run: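 Binding signal is defined as the fluorescence intensity of each feature in arbitrary units, read on an Axon 4000B scanner. Transcription factors with N-terminal polyhistidine and DsRed fusions came from E. coli BL21-CodonPlus and were purified on Ni–NTA. They were incubated at 200 nM for 1 h at 25 °C on a custom Agilent array that had been made double-stranded with Cy5-dUTP, with 50 µM zinc acetate present, and the array was washed.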

Row | Sequence | binding signal
1 | GGTTTCGTTGGTGGGGTTTTTTCATGGTGGCTAGGGTTTTCGGAGTCACCTAGTGCAG | 51100 fluorescence intensity (a.u.)
2 | TGCGCCATCTTTTGTCGTCCCGAGGGGATGGGCGGGGTTGCGGAGTCACCTAGTGCAG | 16400 fluorescence intensity (a.u.)
3 | ATCTTTCTTATGCTGGCCATGATCTATGTTGCTGTTTTTGCGGAGTCACCTAGTGCAG | 17700 fluorescence intensity (a.u.)
4 | CGCACCACCACCACCATTTCCACGCCCCTCTCTCCATTCCCGGAGTCACCTAGTGCAG | 8680 fluorescence intensity (a.u.)
5 | ATTCCGGTCATTTACGCGCTTTTAGCTTTGCCCTTCATTTCGGAGTCACCTAGTGCAG | 17200 fluorescence intensity (a.u.)
6 | GGAGGGTTAGATCACCAGGGGCGGGTTGATGCAAAAAATTCGGAGTCACCTAGTGCAG | 17000 fluorescence intensity (a.u.)
7 | TAGATAGGGGATGTATAGGACAAGAGAGAACACATGCATTCGGAGTCACCTAGTGCAG | 8690 fluorescence intensity (a.u.)
8 | TCTCTCGCCGATTCCGCCACCGCCGCCGCGCCGCGCCTCGCGGAGTCACCTAGTGCAG | 9420 fluorescence intensity (a.u.)
9 | GGTAGGATTGTACTTTTTTTTTTTTTGGGACGGAGGGGTACGGAGTCACCTAGTGCAG | 10100 fluorescence intensity (a.u.)
10 | TGGTGGCGTCTGTATTGGGTTTCTTTCTCCAAGTTATATTCGGAGTCACCTAGTGCAG | 9710 fluorescence intensity (a.u.)
11 | CACTAGGTGAGCAATTTTGTTACCACGTCCATGTGCTGATCGGAGTCACCTAGTGCAG | 8810 fluorescence intensity (a.u.)
12 | CTTCTACTGCGTCGACTTGGAATTTTGCCGAATCTTTTTTCGGAGTCACCTAGTGCAG | 10400 fluorescence intensity (a.u.)
13 | AAAGGTGGTGGTAGGGGATAGATCCGGGGCGGGCGGCATGCGGAGTCACCTAGTGCAG | 23400 fluorescence intensity (a.u.)
14 | ATTTTTGTCTTGAGTTAACACCGTCACGTTGCCTTCACGGCGGAGTCACCTAGTGCAG | 9960 fluorescence intensity (a.u.)
15 | AAATATTTGACGCCGTTGACTTTCTTAAACATGTTTAACTCGGAGTCACCTAGTGCAG | 15700 fluorescence intensity (a.u.)
16 | ATCTCGGTCTCTCACAAGACACACAGCTAATTAGCTCTATCGGAGTCACCTAGTGCAG | 8470 fluorescence intensity (a.u.)
17 | GACCTTTACTTTTTCATCCTACCTAAATGCATATTCCAATCGGAGTCACCTAGTGCAG | 9320 fluorescence intensity (a.u.)
18 | TTCCTTTTTCATCTTCTTTTCACATTTTTTCTTTATTTTTCGGAGTCACCTAGTGCAG | 12400 fluorescence intensity (a.u.)
19 | CAACCCACACACCACCACACAGATCACAACAGCAAGTTGTCGGAGTCACCTAGTGCAG | 8160 fluorescence intensity (a.u.)
20 | AGTAGAGTATTTTTTTTTCTTTTTTGATTGATGGTGATAACGGAGTCACCTAGTGCAG | 8320 fluorescence intensity (a.u.)
21 | CCTCACGCAATTCCACAACTGCTGCTCCCACCCTCATCAGCGGAGTCACCTAGTGCAG | 9580 fluorescence intensity (a.u.)
22 | GTGGGTTTTTTTTTTTGGTTTGTTTCTTCCTCTGGCCATTCGGAGTCACCTAGTGCAG | 19800 fluorescence intensity (a.u.)
23 | TCCGTTTTTTAATAGATGACGCCGTTGACTTTTTCTCACACGGAGTCACCTAGTGCAG | 31700 fluorescence intensity (a.u.)

Row | Sequence | binding signal
24 | TTTATTTCCTAGATTAATTCTGATATGTTTCTATGTTTTACGGAGTCACCTAGTGCAG | 9260 fluorescence intensity (a.u.)
25 | GGGATTTTGTGTTTTTGGTTTTTCTGGAGGGTGCAGAAGGCGGAGTCACCTAGTGCAG | 14700 fluorescence intensity (a.u.)
26 | ATTTATTAGTTTGATCCCTCTTTTATCACCATGTATTGCCCGGAGTCACCTAGTGCAG | 8570 fluorescence intensity (a.u.)
27 | TCACTTTTTTTTCCATTCATTGTATGATTTCTTCTATTATCGGAGTCACCTAGTGCAG | 10900 fluorescence intensity (a.u.)
28 | AGTACTCCTCCGTTCTAAATTAGATGTCGTTTTGATTTTTCGGAGTCACCTAGTGCAG | 8570 fluorescence intensity (a.u.)
29 | TCTCTTTCTTTCCTTAACTCTCTTTCTCTACTCTCCACTCCGGAGTCACCTAGTGCAG | 9580 fluorescence intensity (a.u.)
30 | TTTCTGTTTAACGTCAACCCGGCTGTTTTCGCCCGGTCAACGGAGTCACCTAGTGCAG | 9040 fluorescence intensity (a.u.)
31 | GATTGACTTGCCAAACATTTTACATGCGTTTATTGTACCACGGAGTCACCTAGTGCAG | 9920 fluorescence intensity (a.u.)
32 | TTCTCCATTTTTTCATGGTTGACTCTAATCTTCATGACTACGGAGTCACCTAGTGCAG | 8280 fluorescence intensity (a.u.)
33 | GCAGGCGGAGGCGGAGGCGGAGGCGGAGGCGGCGGCGGCGCGGAGTCACCTAGTGCAG | 8950 fluorescence intensity (a.u.)
34 | GTAGCAATGGGCGGCGGGGAGCGGGGCTGAGCGGCAGCCGCGGAGTCACCTAGTGCAG | 8150 fluorescence intensity (a.u.)
35 | AAGTTTTTGGGTAGTGCTTTTGCGCGCTTTCTCTTGGCTGCGGAGTCACCTAGTGCAG | 8150 fluorescence intensity (a.u.)
36 | CCTCAACCGTGACTCAGTTATTCAGTTCGACACCCAGCCGCGGAGTCACCTAGTGCAG | 8070 fluorescence intensity (a.u.)
37 | ATGACCGGCCACCACCATTGCCACCGGCCGATCTCCTCTTCGGAGTCACCTAGTGCAG | 9360 fluorescence intensity (a.u.)
38 | ATATGGCATTGTTTCTGTGTTATTCAGGCGCACCTTTAAACGGAGTCACCTAGTGCAG | 10100 fluorescence intensity (a.u.)
39 | ACCTCTGTTTTCATGGGCTAGTGGCCCAGTACCTCACTGCCGGAGTCACCTAGTGCAG | 8930 fluorescence intensity (a.u.)
40 | TCTGCGAGGAAGAACCCATTCAGATTACGCTGCATTTTTTCGGAGTCACCTAGTGCAG | 8660 fluorescence intensity (a.u.)
41 | TCTCTCTCTCGTCGTCTCGCGTCTCTTCTCTCAACCGCGACGGAGTCACCTAGTGCAG | 13800 fluorescence intensity (a.u.)
42 | GCTCTTATCCCGAGCTCGTGTCACTGGTGGGGTGGGGCCCCGGAGTCACCTAGTGCAG | 16600 fluorescence intensity (a.u.)
43 | TCTCTCTCTCTCCTTCGGCTCATTCGTCACTGTTCCACCGCGGAGTCACCTAGTGCAG | 11300 fluorescence intensity (a.u.)
44 | CAAATGGAGGCCCCTTTTAGATACGCTTCCTGTTACTTTCCGGAGTCACCTAGTGCAG | 8710 fluorescence intensity (a.u.)
45 | TGTGCCAGTTGTTAGTCATGATCTTCCTGATGTGTCATCCCGGAGTCACCTAGTGCAG | 8080 fluorescence intensity (a.u.)
46 | CTTTGCTTGGTTGCTTGTGTTGTGTGCTGTGCTGTGCAGTCGGAGTCACCTAGTGCAG | 8220 fluorescence intensity (a.u.)
